Measurements: PubChem BioAssay (EPA / NIEHS)
The source made the active and inactive calls. The calls were made as follows: active = hit-call score of the fitted dose curve at least 0.9, where 1 is the maximum; inactive = score below 0.9.

How the values were obtained:
[1] = CCTE_Padilla_ZF_Score.Craniofacial: CCTE's 144 Hour Post-fertilization zebrafish Assay Score for Craniofacial Malformation, Padilla Lab (AID 2284405)
How it was run: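 Craniofacial defects were scored at 6 dpf by two blinded observers using stereomicroscopy. Exposure of wild-type embryos began at 6–8 hpf in sealed wells of 10% Hanks' solution at 26C, with chemical removed by rinsing at 5 dpf.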

[2] = CCTE_Padilla_ZF_Score.Edema: CCTE's 144 Hour Post-fertilization zebrafish Assay Score for Edema Malformation, Padilla Lab (AID 2284406)
How it was run: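 Edema scored at 6 dpf by two blinded observers under a stereo microscope, in single outbred wild-type larvae exposed from 6-8 hpf in sealed wells (Hanks', 26C, 14:10 h light) and chemical-free after a 5 dpf rinse.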

[3] = CCTE_Padilla_ZF_Score.Spine: CCTE's 144 Hour Post-fertilization zebrafish Assay Score for Spine Malformation, Padilla Lab (AID 2284407)
How it was run: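 Spine malformation scored at 6 dpf by two independent blinded observers under stereomicroscope, after static sealed exposure from 6–8 hpf at 26C in Hanks' solution with rinse on 5 dpf. Positive-direction fit against DMSO control.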

[4] = CCTE_Padilla_ZF_Score.Swim_bladder: CCTE's 144 Hour Post-fertilization zebrafish Assay Score for Swim Bladder Malformation, Padilla Lab (AID 2284408)
How it was run: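 Swim bladder inflation scored at 6 dpf by two blinded observers under a stereo microscope. Exposure ran from 6–8 hpf in sealed wells of 10% Hanks' at 26C, with rinsing at 5 dpf; DMSO served as baseline.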

[5] = CCTE_Padilla_ZF_Score.Position: CCTE's 144 Hour Post-fertilization zebrafish Assay Score for Position, Padilla Lab (AID 2284409)
How it was run: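 Wild-type zebrafish embryos (with chorions) exposed singly from 6–8 hpf in sealed wells of Hanks' solution at 26C, rinsed at 5 dpf. At 6 dpf, blinded assessors scored abnormal water-column position by brightfield stereomicroscopy, relative to DMSO.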

[6] = CCTE_Padilla_ZF_Score.Living: CCTE's 144 Hour Post-fertilization zebrafish Assay Score for Viability, Padilla Lab (AID 2284410);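 also: larval death at 6 dpf judged by absent heartbeat or coagulation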
How it was run: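 Mortality at 6 dpf, judged as absent heartbeat or coagulation by two blinded observers, after sealed static exposure beginning at 6–8 hpf at 26C. Larvae were rinsed free of chemical at 5 dpf, and activity was fitted relative to DMSO.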

[7] = CCTE_Padilla_ZF_Score.General: CCTE's 144 Hour Post-fertilization zebrafish Assay Score for General Malformation, Padilla Lab (AID 2284411)
How it was run: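 Malformation, death and hatching were scored at 6 dpf by two blinded observers under a stereo microscope. Embryos were dosed singly from 6-8 hpf in sealed plates of 10% Hanks' at 26C and rinsed on 5 dpf; DMSO baseline.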

[8] = CCTE_Padilla_ZF_Score.Tail: CCTE's 144 Hour Post-fertilization zebrafish Assay Score for Tail Malformation, Padilla Lab (AID 2284414)
How it was run: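 Tail malformations were scored at 6 dpf by two blinded assessors under a stereo microscope. Chorionated embryos had been exposed from 6-8 hpf in sealed wells of 10% Hanks' at 26 C, then rinsed free of chemical at 5 dpf.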

[9] = CCTE_Padilla_ZF_Score.Blood_pooling: CCTE's 144 Hour Post-fertilization zebrafish Assay Score for Blood Pooling, Padilla Lab (AID 2284415)
How it was run: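 Blood pooling was scored at 6 dpf under a stereo microscope by two blinded assessors, fitted upward against DMSO. Single embryos were dosed at 6–8 hpf in 10% Hanks', kept sealed at 26C (14:10 h cycle) and rinsed at 5 dpf.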

[10] = CCTE_Padilla_ZF_Score.Any: CCTE's 144 Hour Post-fertilization zebrafish Assay Score for Any Mortality or Malformation, Padilla Lab (AID 2284416)
How it was run: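 Wild-type zebrafish embryos with chorions, one per well in 10% Hanks' from 6–8 hpf, dosed in sealed plates at 26 C, 14:10 h light:dark; rinsed at 5 dpf; blinded scoring at 6 dpf for death or malformation, versus DMSO.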

[11] = Tanguay_ZF_120hpf_DP24: Oregon State University Tanguay Lab 24 Hour Post-fertilization zebrafish Assay for Delayed Development (AID 2284390)
How it was run: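 Scored at 24 hpf as a binary present/absent call of delayed development by brightfield, with dead embryos not assessed. Embryos (5D wild type, chorion removed with pronase at 4 hpf) dosed statically from 6 hpf at 28 C in 0.64% DMSO.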

[12] = Tanguay_ZF_120hpf_CRAN: Oregon State University Tanguay Lab 120 Hour Post-fertilization zebrafish Assay for Craniofacial Malformation (AID 2284397)
How it was run: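 Scoring of craniofacial malformation as a binary endpoint was done at 120 hpf by brightfield microscopy and was not done in dead embryos. Exposure was static, starting at 6 hpf, in dechorionated wild-type embryos held singly at 28C with 0.64% DMSO final.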

[13] = Tanguay_ZF_120hpf_AXIS: Oregon State University Tanguay Lab 120 Hour Post-fertilization zebrafish Assay for Axial Malformation (AID 2284398)
How it was run: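 Scoring was binary (present or absent) for body-axis defects, judged by brightfield imaging at 120 hpf in surviving larvae. Exposure was static at 28C from 6 hpf in chorion-free 5D wild-type embryos, with 0.64% DMSO vehicle.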

[14] = Tanguay_ZF_120hpf_MORT: Oregon State University Tanguay Lab 120 Hour Post-fertilization zebrafish Assay for Mortality (AID 2284399)
How it was run: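 Mortality, recorded present/absent via brightfield imaging at 24 and 120 hpf, in 5D zebrafish embryos exposed statically from 6 hpf after pronase chorion removal. Exposure at 28C, 0.64% DMSO vehicle, DMSO baseline.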

[15] = Tanguay_ZF_120hpf_EDEM: Oregon State University Tanguay Lab 120 Hour Post-fertilization zebrafish Assay for Edema Malformation (AID 2284400)
How it was run: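 Edema recorded as a binary endpoint under brightfield at 120 hpf, excluding embryos that died. Exposure was static, sealed, 28C, from 6 hpf in dechorionated wild-type larvae, final DMSO 0.64%, DMSO as baseline.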

[16] = Tanguay_ZF_120hpf_BRN: Oregon State University Tanguay Lab 120 Hour Post-fertilization zebrafish Assay for Brain Region Malformation (AID 2284402)
How it was run: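 Binary brightfield scoring of brain malformation at 120 hpf in 5D wild-type larvae, chorion removed with pronase at 4 hpf. Static exposure began at 6 hpf, 28C, sealed plates, DMSO 0.64% (vol/vol) as vehicle baseline.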

[17] = Tanguay_ZF_120hpf_TCHR: Oregon State University Tanguay Lab 120 Hour Post-fertilization zebrafish Assay for Touch Responsive (AID 2284403)
How it was run: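 Binary touch-response calls are made at 120 hpf in 5D wild-type zebrafish larvae. These larvae were dechorionated with pronase and exposed singly from 6 hpf in sealed, dark plates at 28 °C with 0.64% DMSO final; dead embryos are excluded.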

[18] = Tanguay_ZF_120hpf_ANY: Oregon State University Tanguay Lab 120 Hour Post-fertilization zebrafish Assay for Any Mortality and Malformation (AID 2284404)
How it was run: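 Dechorionated Tropical 5D wild-type embryos, one per well from 6 hpf, static exposure in sealed, dark plates at 28C until 120 hpf, 0.64% DMSO final. Brightfield scoring of mortality and malformations as binary presence/absence, pooling 13 morphology endpoints.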

[19] = system: SRY-box transcription factor 17 (SOX17) Protein Expression, Deisenroth Lab, SOX17 (gene 64321); assay: CCTE_Deisenroth_DEVTOX-GLR_Endo_SOX17: CCTE's DevTox GLR-Endo Assay Evaluation of SRY-box transcription factor 17 (SOX17) Protein Expression, Deisenroth Lab (AID 2284413)
How it was run: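 Human RUES2-GLR cells carrying an inducible fluorescent reporter are differentiated in defined media for 48 h and dosed twice, 24 h apart. After fixation and nuclear staining, imaging yields SOX17+ cell percentage relative to 0.2% DMSO-treated differentiated cells.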

**Q.** With `O=CC(F)(F)C(F)(F)C(F)(F)F` as the compound, how does the outcome [1] read?
**A.** inactive

**Q.** And the outcome [2]?
**A.** inactive

**Q.** And the outcome [3]?
**A.** inactive

**Q.** And the outcome [4]?
**A.** inactive

**Q.** What about the outcome [5] of the same compound?
**A.** inactive

**Q.** And the outcome [6]?
**A.** inactive

**Q.** And the AC50 [7]?
**A.** 79.6 µM (active)

**Q.** And the outcome [8]?
**A.** inactive

**Q.** And the outcome [9]?
**A.** inactive

**Q.** And the outcome [10]?
**A.** inactive

**Q.** With `C=CC(C)(CCC=C(C)C)OC(C)=O` (centres undefined) as the compound, how does the outcome [7] read?
**A.** inactive

**Q.** For `CC(C)(c1ccc(Oc2ccc(N)cc2)cc1)c1ccc(Oc2ccc(N)cc2)cc1`, which outcome [7] is on record?
**A.** inactive

**Q.** Which outcome [11] does the source give for `O=P(O)(O)CCC(F)(F)C(F)(F)C(F)(F)C(F)(F)C(F)(F)C(F)(F)C(F)(F)C(F)(F)F` here?
**A.** inactive

**Q.** What about the outcome [12] of the same compound?
**A.** inactive

**Q.** And the outcome [13]?
**A.** inactive

**Q.** And the outcome [14]?
**A.** inactive

**Q.** And the outcome [15]?
**A.** inactive

**Q.** What about the outcome [16] of the same compound?
**A.** inactive

**Q.** What about the outcome [17] of the same compound?
**A.** inactive

**Q.** And the outcome [18]?
**A.** inactive

**Q.** And the outcome [1]?
**A.** inactive

**Q.** And the AC50 [2]?
**A.** 1.69 µM (active)

**Q.** What about the outcome [3] of the same compound?
**A.** inactive

**Q.** What about the AC50 [4] of the same compound?
**A.** 10 µM (active)

**Q.** And the AC50 [5]?
**A.** 65.2 µM (active)

**Q.** What about the AC50 [6] of the same compound?
**A.** 11.8 µM (active)

**Q.** What about the AC50 [7] of the same compound?
**A.** 1.78 µM (active)

**Q.** And the outcome [8]?
**A.** inactive

**Q.** What about the outcome [9] of the same compound?
**A.** inactive

**Q.** And the AC50 [10]?
**A.** 2.32 µM (active)

**Q.** Which results are given for `O=C(O)CCC(F)(F)C(F)(F)C(F)(F)C(F)(F)C(F)(F)F`?
**A.** outcome [11]: inactive; outcome [12]: inactive; outcome [13]: inactive; outcome [14]: inactive; outcome [15]: inactive; outcome [16]: inactive; outcome [17]: inactive; outcome [18]: inactive; outcome [1]: inactive; AC50 [2]: 10.7 µM (active); outcome [3]: inactive; AC50 [4]: 10.9 µM (active); AC50 [5]: 10.7 µM (active); AC50 [6]: 28.3 µM (active); AC50 [7]: 10.7 µM (active); outcome [8]: inactive; outcome [9]: inactive; AC50 [10]: 10 µM (active)

**Q.** What does the source list for `O=CC(F)(F)C(F)(F)C(F)(F)C(F)F`?
**A.** outcome [1]: inactive; outcome [2]: inactive; outcome [3]: inactive; outcome [4]: inactive; outcome [5]: inactive; outcome [6]: inactive; outcome [7]: inactive; outcome [8]: inactive; outcome [9]: inactive; outcome [10]: inactive

**Q.** For `CN(Cc1cnc2nc(N)nc(N)c2n1)c1ccc(C(=O)N[C@@H](CCC(=O)O)C(=O)O)cc1`, which AC50 [19] is on record?
**A.** 0.319 µM (active)

**Q.** What does the source list for `C=CC(F)(F)C(F)(F)C(F)(F)C(F)(F)F`?
**A.** outcome [1]: inactive; outcome [2]: inactive; outcome [3]: inactive; outcome [4]: inactive; outcome [5]: inactive; outcome [6]: inactive; outcome [7]: inactive; outcome [8]: inactive; outcome [9]: inactive; outcome [10]: inactive

**Q.** Which outcome [1] does the source give for `O=C(O)CCC(F)(F)C(F)(F)C(F)(F)C(F)(F)C(F)(F)C(F)(F)F` here?
**A.** inactive

**Q.** And the outcome [2]?
**A.** inactive

**Q.** What about the outcome [3] of the same compound?
**A.** inactive

**Q.** And the AC50 [4]?
**A.** 10.4 µM (active)

**Q.** And the outcome [5]?
**A.** inactive

**Q.** What about the AC50 [6] of the same compound?
**A.** 22.2 µM (active)

**Q.** What about the outcome [7] of the same compound?
**A.** inactive

**Q.** And the outcome [8]?
**A.** inactive

**Q.** What about the outcome [9] of the same compound?
**A.** inactive

**Q.** And the AC50 [10]?
**A.** 13.8 µM (active)
